NPC1 prom act = activators of NPC1 promoter; Huh7 NPC1 promoter luciferase reporter, 24 h; Potency, µM (series often up to 9.22 µM), for inactives: at the top dose activation, usual class: activators; 320,000 compounds, 2.4% hits; AID 485313; note: % of control where 0% means no effect; nearly all actives have a fitted effect of over 60% in size
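Compounds in DMSO were transferred onto Huh7 NPC1-luciferase reporter cells pre-incubated 2 h; after 24 h at 37 °C, Amplite reagent was dispensed and luminescence recorded 10 min later.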
SMN2 splice enh = SMN2 splice variant enhancement. HEK293 SMN2-luciferase splicing reporter, luminescence, 30-36 h. Potency, µM (highest dose often 46.1 µM), inactives show at the highest dose activity change, positive = activation, actives largely listed as activators. 210,000 compounds, 2.8% hits. AID 1458; note: % of control where 0% means no effect; nearly all actives have a fitted effect of over 55% in size
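qHTS luciferase splicing reporter: luminescence rises when SMN2 exon 7 is included in transfected HEK293 cells. Compound exposure lasted 30-36 h at 37C, with 4.5 mM final sodium butyrate as control, followed by a ONE-Glo read.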
Luc counter = blocks Kinase-Glo luciferase, a counter-screen artifact; 200,000 compounds, 0.28% hits; Potency, µM (highest dose often 38.3 µM), for the others: at the highest dose activity change, negative = inhibition, hits mostly inhibitors; Q27757; Kinase-Glo luciferase, ATP luminescence, 8 min; AID 1379; note: % is set by controls: 0 for no effect and ±100 for the full control effect; nearly all actives have a fitted effect of over 60% in size
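Recombinant Kinase-Glo luciferase, 10 uM ATP (linear range), luciferin; imidazole pH 7.2 / KCl / MgCl2 / Tween / BSA buffer; 8 min RT; luminescence.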
ELG1 genotoxic = induces genotoxicity in HEK293T cells with luciferase-tagged ELG1; 330,000 compounds, 1.3% hits; HEK293T ELG1-luciferase reporter, luminescence, 16 h; AID 504466; Potency, µM (highest dose often 46 µM), for the others: at the highest dose activity change, positive = activation, most hits filed as activators; note: % of control where 0% means no effect; nearly all actives have a fitted effect of over 60% in size
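Genotoxic stress is detected as increased luminescence from luciferase-tagged ELG1 in HEK293T cells, measured with ONE-Glo after a 16 hr treatment at 37 °C.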
Rab9 prom act = Rab9 promoter activation. 320,000 compounds, 2.8% hits. Potency, µM (highest dose often 9.22 µM), without a hit: top-dose activation, negative = inhibition, usual class: activators. Huh7 Rab9 promoter-luciferase reporter, luminescence, 24 h; note: % of control where 0% means no effect; nearly all actives have a fitted effect of over 60% in size
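Huh7 reporter line, Rab9 promoter upstream of luciferase. Compound exposure 24 h at 37 °C in reduced-serum medium with 10% FBS. Read-out: luminescence.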
FLuc modulator = firefly luciferase modulation, counter-screen for miR-21 project; purified FLuc, Km substrates, luminescence inhibition; AID 588342; 360,000 compounds, 6.9% hits; P08659; Potency, µM (titrated, usually from 57.5 µM), inactives show at the highest dose activity change, negative = inhibition, usual class: inhibitors;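 note: plate controls were vehicle for no effect and reference inhibitor for full effect; nearly all actives have a fitted effect of over 55% in size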
Target sequence (P08659 whole entry, looked up): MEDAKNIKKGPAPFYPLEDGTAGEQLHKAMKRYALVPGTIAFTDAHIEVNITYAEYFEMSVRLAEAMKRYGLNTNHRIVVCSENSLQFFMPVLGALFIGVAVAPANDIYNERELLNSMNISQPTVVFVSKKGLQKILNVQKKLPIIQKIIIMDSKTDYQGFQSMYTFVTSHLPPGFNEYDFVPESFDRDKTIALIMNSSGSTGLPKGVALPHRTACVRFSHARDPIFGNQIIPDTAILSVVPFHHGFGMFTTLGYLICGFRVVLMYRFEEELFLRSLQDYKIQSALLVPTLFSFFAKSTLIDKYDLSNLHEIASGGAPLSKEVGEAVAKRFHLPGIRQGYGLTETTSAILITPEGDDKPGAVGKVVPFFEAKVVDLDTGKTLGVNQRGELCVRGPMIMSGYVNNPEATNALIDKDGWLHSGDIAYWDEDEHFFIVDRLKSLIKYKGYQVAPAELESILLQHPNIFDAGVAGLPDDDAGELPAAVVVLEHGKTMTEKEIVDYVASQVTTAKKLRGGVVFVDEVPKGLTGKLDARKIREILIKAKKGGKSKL
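Purified P. pyralis luciferase, 10 nM final, with Km-level 10 uM D-luciferin and 10 uM ATP in 50 mM Tris acetate pH 7.5, 10 mM Mg acetate, 0.01% Tween-20, 0.05% BSA; 6-point qHTS titration about 60 µM downward; luminescence read.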
* hit, by the source's call; ? = inconclusive; · = not tested or not shown. An excerpt weighted towards active compounds, which were near 7.5% of everything screened. Calls come from the whole dose curve; as a rule, active = well fitted curve in the direction sought with a large enough effect; inconclusive = small, poorly fitted or top-dose-only effect, or another doubt; inactive = no such curve, though single readings can be large; an effect the other way counts as inactive or inconclusive. Potency is the fitted concentration of half-maximal effect.

SMILES	NPC1 prom act	SMN2 splice enh	Luc counter	ELG1 genotoxic	Rab9 prom act	FLuc modulator
c1ccc(-c2nc3c(ccc4ccccc43)[nH]2)nc1	2.8µM*	14µM*	-15%	18%	?	3.8µM*
CC(C)CCn1c(=O)c2cccnc2n(CC(=O)Nc2ccccc2)c1=O	·	-3%	·	·	·	1%
COc1ccc(N(C(=O)c2snc(C(N)=O)c2N)C(C(=O)NC2CCCCC2)c2ccc(C)o2)cc1 (stereo not drawn)	-5%	·	·	-7%	4%	0%
O=C(COc1ccc(S(=O)(=O)NCc2ccccc2)cc1Cl)NCc1ccncc1	-1%	·	·	-3%	?	-2%
CCCCNC(=S)Nc1ccc(SC(F)F)cc1	10%	10%	-1%	-1%	19%	17µM*
COC(=O)c1sccc1N/N=C/c1cccc(OC)c1O	3.5µM*	0.56µM*	10µM*	?	3.2µM*	0.95µM*
COc1ccc(C(=O)/C=C/NCc2ccc(F)cc2)cc1OC	2%	·	·	1%	0%	-19%
CS(=O)(=O)N1CCc2cc(C(=O)N3CCCCC3)ccc21	0%	-10%	-1%	-4%	0%	-4%
Cc1ccc(C(=O)NC2CCN(S(=O)(=O)c3ccccc3F)CC2)cc1	1%	·	·	-3%	-4%	0%
CN(C)CCCNS(=O)(=O)c1cc(Cl)c(Cl)cc1Cl	-1%	·	·	0%	1%	1%
COc1ccc(/C=C/c2nc3cc(-c4ccccc4)ccc3o2)cc1O	1%	-91%	1%	-1%	5%	9.5µM*
Cc1ccc(S(=O)(=O)C(CNC(=O)C(=O)NCc2ccc(Cl)cc2)c2cccs2)cc1 (stereo not drawn)	·	·	·	·	·	-4%
COc1ccc(Nc2nc(-c3ccc(OC)cc3)cs2)cc1	3.2µM*	?	1%	?	1.6µM*	?
CCCCN1Cc2c(nc3cc(-c4ccco4)[nH]n3c2=O)C1=O	3%	·	·	0%	12%	17µM*
Cc1ccccc1C(=O)Nc1nnc(SCC(=O)NCc2ccco2)s1	1.8µM*	·	·	2.9µM*	1.8µM*	1.7µM*
CCn1nnc(NC(=O)c2cccnc2)n1	1%	14%	2%	1%	0%	5%
COC(=O)c1ccccc1NC(=O)c1cc2sccc2n1C	-4%	-2%	20%	-1%	11%	?
COc1cc(C(=O)N/N=C/c2sc(=O)n(-c3ccccc3)c2Cl)cc(OC)c1OC	-4%	-4%	3%	7%	-8%	6µM*
O=C(COC(=O)COc1ccc(Cl)cc1)Nc1ccc2c(c1)OCCO2	0%	·	·	-4%	-2%	-1%
CC1C(=O)C(C)(C)C(=O)OC1c1ccc([N+](=O)[O-])cc1 (stereo not drawn)	-1%	·	·	-3%	-7%	1%
COc1ccccc1NC(=O)Cn1nc(-c2ccc(C)cc2)c2c(c1=O)CCCC2	·	-8%	·	·	·	-17%
O=C(Nc1ccc2nc(-c3ccco3)[nH]c2c1)c1ccco1	?	24%	-16%	16µM*	?	7.6µM*
COc1ccc(NC(=O)CN(Cc2ccco2)Cc2ccco2)cc1S(=O)(=O)N1CCCCC1	0%	·	·	-9%	-3%	·
Cc1sc(-n2c(C)cc(/C=C3\SC(=S)NC3=O)c2C)c(C#N)c1C	-1%	3%	-6%	1%	?	13µM*
Cc1ccc(OCC(=O)NN=C2C3CC4CC(C3)CC2C4)cc1	-1%	·	·	1%	3%	-2%
COc1ccc(-n2nc([N+](=O)[O-])c(=NCCc3cccc(C)c3)n2O)cc1	?	·	·	-3%	2.2µM*	-8%
Cc1ccc(C2Nc3ccccc3-n3c(-c4ccccc4)c4c(=O)n(C)c(=O)n(C)c4c32)o1 (stereo not drawn)	·	·	·	·	·	2%
Cc1ccc(OCC(=O)Nc2ccccc2-c2ccccc2)cc1	?	?	-8%	?	?	15µM*
C/C(=N\NC(=O)c1ccccc1O)c1c(O)cc(C)oc1=O	29%	?	-5%	19%	?	15µM*

Bioassay records deposited in PubChem by National Center for Advancing Translational Sciences (NCATS).
